This is a sample that favours compounds with a hit; in the whole collection about 18% have one here.
PLK1 PBD block: PLK1 (human) polo-box domain binding inhibition | P53350 | Plk1 PBD binding of FITC phosphopeptide, fluorescence polarization | Potency, µM, most hits filed as inhibitors | hit rate 2.8% among 360,000 | AID 720504; further: series mostly up to about 57 µM; nearly all actives have a fitted effect of over 65% in size
TDP1 block: inhibitors of human tyrosyl-DNA phosphodiesterase TDP1; Q9NUW8; recombinant TDP1, AlphaScreen DNA substrate cleavage; Potency, µM (top dose mostly 130 µM), hits mostly inhibitors; hit rate 0.28% among 350,000; AID 485290; further: nearly all actives have a fitted effect of over 40% in size
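Here, a 5' biotin and 3' phosphotyrosine-FITC DNA oligonucleotide reports Tdp1 activity: intact substrate bridges AlphaScreen beads, while cleavage leaves a 3' phosphate and drops signal. All incubations at room temperature.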
TDP1 cell noCPT: qHTS for Inhibitors of human tyrosyl-DNA phosphodiesterase 1 (TDP1): qHTS in cells in absence of CPT; DT40 Tdp1-/- hTDP1 cells, no CPT, ATP luminescence, 48 h; Potency, µM (highest dose often 46.2 µM), actives largely listed as inhibitors; hit rate 15% among 420,000; AID 686978, 2013; further: nearly all actives have a fitted effect of over 55% in size
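A cellular qHTS used chicken DT40 cells lacking endogenous Tdp1 but carrying stably transfected human TDP1. Compounds were applied without camptothecin, and cell growth kinetics were judged by ATP-dependent luminescence after ≥48 hr.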
KAT2A inh: inhibitors of human GCN5L2 histone acetyltransferase; hit rate 0.21% among 390,000; Potency, µM (doses to about 58.9 µM), hits mostly inhibitors; Q92830; GCN5L2 HAT assay, ThioGlo1 CoA-SH fluorescence
Target sequence (Q92830 whole entry, looked up): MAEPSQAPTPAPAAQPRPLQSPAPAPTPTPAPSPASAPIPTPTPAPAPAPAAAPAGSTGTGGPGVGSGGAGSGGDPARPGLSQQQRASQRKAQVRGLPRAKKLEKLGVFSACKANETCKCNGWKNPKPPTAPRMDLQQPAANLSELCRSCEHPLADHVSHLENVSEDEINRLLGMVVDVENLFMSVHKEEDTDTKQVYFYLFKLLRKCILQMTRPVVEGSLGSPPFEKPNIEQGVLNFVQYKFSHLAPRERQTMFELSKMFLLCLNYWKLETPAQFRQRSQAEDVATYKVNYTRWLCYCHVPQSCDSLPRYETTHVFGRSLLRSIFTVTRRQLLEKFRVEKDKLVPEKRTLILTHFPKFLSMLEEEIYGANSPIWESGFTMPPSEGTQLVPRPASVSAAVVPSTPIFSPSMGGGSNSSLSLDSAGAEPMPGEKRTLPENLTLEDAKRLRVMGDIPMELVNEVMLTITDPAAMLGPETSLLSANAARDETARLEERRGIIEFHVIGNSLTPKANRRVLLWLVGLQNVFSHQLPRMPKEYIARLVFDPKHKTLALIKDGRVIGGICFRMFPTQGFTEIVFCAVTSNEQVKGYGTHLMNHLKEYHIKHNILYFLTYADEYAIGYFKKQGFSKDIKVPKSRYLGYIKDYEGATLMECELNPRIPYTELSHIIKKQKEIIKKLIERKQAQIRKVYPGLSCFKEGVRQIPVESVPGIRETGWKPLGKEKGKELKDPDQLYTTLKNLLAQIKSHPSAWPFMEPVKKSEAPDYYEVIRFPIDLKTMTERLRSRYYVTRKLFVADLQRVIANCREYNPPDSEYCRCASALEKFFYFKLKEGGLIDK
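Compounds, pin-transferred from DMSO stocks, meet 20nM GCN5L2 for 15 min before the reaction begins with H3(1-25) peptide (75uM) and acetyl-CoA (70uM). Thiol-reactive ThioGlo1 reports CoA release over 20 min at room temperature.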
DT40 TDP1 CPT: growth inhibition of DT40 Tdp1-/-;hTDP1 cells with camptothecin (screen for TDP1 inhibitors). chicken DT40 Tdp1-/-;hTDP1 cells + 20 nM CPT, ATP luminescence, 48 h. Potency, µM (top dose mostly 46.2 µM), hits mostly inhibitors. hit rate 12% among 420,000; further: nearly all actives have a fitted effect of over 55% in size
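Cell growth measured by CellTiter-Glo luminescence after a minimum 48 h, 37 C compound exposure with 20 nM CPT in Tdp1-knockout DT40 cells stably expressing hTDP1, seeded 400/well; qHTS titration format.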
VDR inhibitor: blocks the human vitamin D receptor. P11473. VDR-SRC2-3 peptide fluorescence polarization, 2 h. Potency, µM, actives largely listed as inhibitors. hit rate 0.93% among 400,000. AID 504847
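Reagent solutions, kept cold and dark, are dispensed first; compounds are then pinned in at 23 nl, plates briefly spun, and incubated 2 h at ambient temperature. Inhibition of VDR–SRC2-3 peptide binding is read by fluorescence polarization.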
Numbers stand for hits; n = inactive; u = inconclusive; x = no result shown; [ ] = dose if it differs, or a comment. The call rests on the fitted dose curve; in most records, active means well fitted curve in the direction sought with a large enough effect; inconclusive means small, poorly fitted or top-dose-only effect, or another doubt; inactive means no such curve, though single readings can be large; an effect the other way counts as inactive or inconclusive.

SMILES	PLK1 PBD block	TDP1 block	TDP1 cell noCPT	KAT2A inh	DT40 TDP1 CPT	VDR inhibitor
Cc1nc(N=Nc2cc([N+](=O)[O-])ccc2Cl)c(COP(=O)(O)O)c(C=O)c1O	x	n	x	u	x	45µM
Cc1cc(NC(=O)CSc2nc(-c3cccs3)nc3ccccc23)no1	n	n	1.84µM	n	2.31µM	n
O=C(Nc1nc(-c2ccccn2)cs1)c1cc2ccccc2o1	n	n	7.31µM	n	u	n
CC1CCc2nc3ncn(Cc4ccc(Cl)cc4)c(=O)c3cc2C1 (centres undefined)	x	n	23µM	n	18µM	n
CC(C)C(=O)Nc1nc2cc3c(cc2s1)OCCO3	n	n	14.6µM	n	20.6µM	n
O=C1c2cccc(OCC(=O)N3N=C(c4cccs4)CC3c3ccc(F)cc3)c2CCN1Cc1cccnc1 (centres undefined)	n	n	10µM	n	9.2µM	n
O=C(CNCc1ccccc1Cl)Nc1cc(S(=O)(=O)N2CCOCC2)ccc1Cl	n	n	u	n	n	n
Cc1ccc(S(=O)(=O)CC(=O)Nc2cccc(C)n2)cc1	n	x	n	n	u	n
Cn1cc(CN2CCC(n3nccc3NC(=O)Cc3ccccc3)CC2)cn1	n	n	n	n	n	n
COc1c(Cl)cc(Cl)cc1C(=O)Nc1ccc(CN2CCOCC2)cc1	n	x	u	n	16.4µM	n
COc1ccccc1N1CCN(CC(=O)c2c[nH]c3ccccc23)CC1	n	n	10µM	n	u	n
COc1ccc(/C=C(\NC(=O)c2ccc(C)cc2)C(=O)Nc2c(C)n(C)n(-c3ccccc3)c2=O)cc1	n	n	n	n	n	n
CCN(c1ccc(OC)cc1)S(=O)(=O)N1CCCC(C(=O)NCc2ccc(OC(C)C)cc2)C1 (centres undefined)	n	x	15µM	x	21µM	x
CN(C(=O)c1cnn(-c2nccc(-c3ccccc3C(F)(F)F)n2)c1C1CC1)C1CCOC1 (centres undefined)	x	x	n	x	u	x
COC(=O)c1csc(C2OC(CO)C(O)C2O)n1 (centres undefined)	n	x	n	x	n	x
COc1cccc(/C=N/NC(=O)c2cc3c(OC)cccc3[nH]2)c1O	n	n	6.51µM	n	5.17µM	n
COc1ccccc1NC(=O)C(C)N(C)CC(=O)Nc1cccc2ccccc12 (centres undefined)	n	n	u	n	u	n
CSc1nnc(-c2ccccc2)n1C	n	n	n	n	n	n
CC(C)CCNC(=O)c1ccc2c(c1)N(Cc1cccc(Cl)c1)C(=O)c1ccccc1S2	x	n	21µM	n	u	n
COc1cc(C(=O)N/N=C/c2ccc3c(c2)c2ccccc2n3C)ccc1O	n	n	14.6µM	n	u	n
CCCOC(=O)c1ccc(Cl)c(NC(=O)c2cccnc2)c1	x	n	x	n	x	x
O=C(Cc1ccc(N2CCNC2=O)cc1)N1CCCC(Nc2cccc(F)c2)C1 (centres undefined)	n	n	2.06µM	n	2.91µM	n
COCC1CCCN(C(=O)c2ccc3oc(Cc4ccc(Cl)cc4)nc3c2)C1 (centres undefined)	n	n	8.2µM	n	23µM	n
CC1CCN(C(=O)C2CCN(S(=O)(=O)c3cc(Cl)ccc3Cl)CC2)CC1	n	n	20.6µM	n	u	n
CSc1cccc(NC(=O)CCCn2c(=O)c3cccn3c3cccnc32)c1	n	n	21µM	n	u	n
SMILES	PLK1 PBD block	TDP1 block	TDP1 cell noCPT	KAT2A inh	DT40 TDP1 CPT	VDR inhibitor
Cc1ccc2nc(N3C(=O)CNC3=S)sc2c1	n	n	u	n	15µM	n
Cc1nnc2sc(-c3ccc(NC(=O)c4ccc(-c5ccc(Cl)cc5Cl)o4)cc3)nn12	n	x	u	x	16µM	n
Cc1cc(-c2nnc(SCC(=O)Nc3nc(-c4ccccc4)cs3)o2)no1	n	x	u	n	15µM	n
CC1(C)CC(=O)C2=C(C1)OC1=C(C(=O)CC(C)(C)C1)C2c1cccc([N+](=O)[O-])c1	n	x	16.4µM	x	u	x
N=c1n(CC(=O)c2ccc([N+](=O)[O-])cc2)c2ccccc2n1Cc1ccc(Cl)cc1	n	n	5.2µM	n	2.9µM	n
COc1ccc(C(=S)N2CCCCCC2)cc1	27µM	n	n	n	n	u
CC(C)CC1NC(=O)C(CCCN)NC(=O)C(C(C)C)NC(=O)C2CCCN2C(=O)C(Cc2ccccc2)NC(=O)C(CC(C)C)NC(=O)C(CCCN)NC(=O)C(C(C)C)NC(=O)C2CCCN2C(=O)C(Cc2ccccc2)NC1=O (centres undefined)	x	n	x	n	x	n
CCOc1ccc(C(=O)O/N=C(\N)c2ccccn2)cc1	n	x	u	n	n	n
COc1ccc(C2CC(=O)c3cc(-c4nc(-c5cccc(Cl)c5)cs4)c(=O)[nH]c3C2)cc1OC (centres undefined)	x	n	9.2µM	n	u	n
Cc1sc2nc(CSc3ccccc3)nc(N3CCN(C)CC3)c2c1C	n	n	16µM	n	u	n
COc1cccc(-c2cnc3c(NC(C)=O)cc(-c4ccc(C(=O)NC5CC5)cc4)cn23)c1	n	x	13µM	x	u	x
COc1cc(Cl)ccc1NC(=O)COc1ccccc1C(=O)N1CCN(c2ccc(O)cc2)CC1	n	n	23.1µM	n	23.1µM	n
CCCC(=O)Nc1nc(C)c(-c2csc(Nc3ccccc3OC)n2)s1	n	n	u	n	n	n
Cc1ccc(OCc2cc(=O)n3c4c(sc3n2)CCCC4)cc1C	x	n	n	n	n	n
Cc1c(Cl)cccc1NC(=O)CN1C(=O)COc2ccc(S(=O)(=O)Nc3ccccc3)cc21	x	n	u	n	u	n
COc1ccccc1Cn1c(=S)[nH]c2cc(C(=O)NCC(OC)OC)ccc2c1=O	n	x	n	n	u	n
O=C1CN(C(=O)COc2ccc(Cl)cc2Cl)C(c2ccccc2)c2cc(F)ccc2N1 (centres undefined)	x	n	u	n	16µM	n
CCOc1ccc(-c2nnc(SCC(=O)NCc3ccccc3)nc2-c2ccc(OCC)c(OC)c2)cc1OC	x	n	u	n	u	n
COc1cc(OC)cc(C(=O)Nc2ccc([N+](=O)[O-])cn2)c1	26.7µM	n	u	n	u	u
O=C(Nc1nccs1)c1sc2ccccc2c1Cl	n	n	20.6µM	n	u	n
CCOCCCNC(=O)Cn1ncc2c([nH]c3ccccc32)c1=O	x	n	n	n	n	n
O=C(c1ccccc1)C1CC1c1ccccc1 (centres undefined)	n	x	u	x	u	x
CCN(CC(=O)Nc1ccc2c(c1)OCCO2)C(=O)/C=C/c1cccc(C(F)(F)F)c1	n	n	n	n	n	n
Cc1cccc(C)c1-n1nnnc1C1c2ccccc2C(=O)N1C1CC1 (centres undefined)	n	x	n	x	n	x
O=C(O)CCC[C@H](O)\C=C/C=C/C=C/[C@H](O)C/C=C\CCCCCO	x	n	x	x	x	n

From PubChem
